From PubChem
Avidin fluor: avidin bead compound fluorescence profile | hit rate 0.38% among 220,000 | Avidin beads, compound fluorescence 488/530 nm, flow cytometry; active compounds read high | fluorescence (KMESF) at 10 µM; in the data active = fluorescence above about 47
EP2 mod: EP2 receptor (human) modulation. induction, % at 25 µM. P43116. hit rate 0.83% among 260,000. EP2-expressing cells, cAMP HTRF FRET, PGE2 co-stimulation. AID 940;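 active = compounds whose cAMP rise, as percent of the full-agonist control response, exceeds 60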;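 also: rat C6 glioma line stably carrying human EP2 under a CMV promoter; the protocol text gives 20 µM as final concentration; 100% = response of wells given 1 µM PGE2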
Target sequence (P43116 whole entry, looked up): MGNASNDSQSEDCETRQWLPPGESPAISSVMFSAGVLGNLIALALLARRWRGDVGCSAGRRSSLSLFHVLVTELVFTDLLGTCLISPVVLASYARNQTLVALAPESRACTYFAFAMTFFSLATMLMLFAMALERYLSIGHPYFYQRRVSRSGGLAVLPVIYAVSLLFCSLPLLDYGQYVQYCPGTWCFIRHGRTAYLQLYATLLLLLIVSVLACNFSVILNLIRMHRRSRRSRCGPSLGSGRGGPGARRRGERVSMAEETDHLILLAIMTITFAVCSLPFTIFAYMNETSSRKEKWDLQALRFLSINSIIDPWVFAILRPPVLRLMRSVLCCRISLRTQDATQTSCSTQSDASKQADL
GSH bead fluor: compound fluoresces at 488/530 nm on GSH beads. hit rate 0.25% among 190,000. AID 1776. GSH beads flow cytometry, compound fluorescence 488/530 nm; active compounds read high. fluorescence (KMESF) at 10 µM; in the data active = fluorescence above about 89;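 also: glutathione beads carrying GST-tagged Bcl family fusion proteins plus one bare bead set; values are compound well signal with DMSO vehicle wells as background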
PGE2 EP2 inh: inhibitors of human EP2 prostaglandin E2 receptor. P43116. C6 glioma cells expressing human EP2, cAMP TR-FRET; cells stimulated with saturating PGE2. inhibition, % at 25 µM. hit rate 0.52% among 260,000. AID 1422;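 active = percent inhibition above 40 after rounding to a whole number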;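 also: rat C6 glioma host cells with rolipram phosphodiesterase inhibitor present; the protocol text gives 20 µM as final concentration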
HMGR II inh: E. faecalis class II HMG-CoA reductase inhibition | AID 1066 | inhibition, % at 10 µM | hit rate 0.41% among 190,000 | purified E. faecalis HMGR, NADPH absorbance 340 nm kinetic;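 active = inhibition above a set limit, the median over all tested compounds plus 3 SD, cut at about 9.5% in these data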;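 also: enzyme runs in reverse so mevalonate oxidation gives rising NADPH absorbance; 0% = complete reaction with DMSO and 100% = background rate lacking mevalonate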
* hit, by the source's call; · = no result given. This is a sample that favours compounds with a hit; in the whole collection about 2.1% have one here.

SMILES	Avidin fluor	EP2 mod	GSH bead fluor	PGE2 EP2 inh	HMGR II inh
CCC(CN1CCN(C)CC1)NC(=O)Cc1ccc2c(c1)CCC2 (stereo unspecified)	·	-33.3	·	46.0*	·
CC(=O)Oc1ccc(C(=O)Nc2nnc(C(C)(C)C)s2)cc1	·	-55.8	·	11.9	·
COc1cc2[nH]c(=O)n(CCC(=O)NC3CCCC3)c(=O)c2cc1OC	68*	-13.7	23	13.1	-5.9
c1ccc(CNc2nc(NCc3ccccc3)c3ccccc3n2)cc1	28	-54.1	·	95.5*	·
CC(=O)c1c(C)oc2ccc(NS(=O)(=O)c3cccs3)cc12	122*	-81.0	13	4.6	0.9
CC(=O)NS(=O)(=O)c1cccnc1Nc1cccc(Cl)c1C	7	15.6	11	7.7	-4.6
CCOc1ccc(N2C(=O)N(c3ccccc3)C3CS(=O)(=O)CC32)cc1 (stereo unspecified)	·	-6.9	·	10.0	·
Fc1ccc(N2CCN(c3ccc4c(C(F)(F)F)cc(C(F)(F)F)nc4n3)CC2)cc1	92*	47.4	15	6.6	3.3
Cc1cc(N2CCCCC2)nc(N2CCOCC2)n1	111*	-3.3	35	12.9	1.3
Cc1[nH]c(=O)[nH]c(=O)c1NC(=O)CSc1ccc(-c2ccc(Cl)cc2)nn1	·	-4.1	·	6.6	·
CC1(C)O[C@H]2[C@@H](O1)[C@@H](On1nnc3ccc(Cl)cc31)O[C@@H]2[C@@H]1COC(C)(C)O1	·	26.0	·	52.0*	·
C=CCn1cc(CN(Cc2ccccc2)CC2CCCO2)c(C)n1 (stereo unspecified)	·	2.7	·	5.2	·
COc1ccc(C(=O)Nc2cc(C(C)=O)c(C)oc2=O)cc1	9	15.2	15	-0.2	1.4
N=C(N)c1ccc(N=Nc2c(O)ccc3c2[nH]c2ccccc23)cc1	·	-23.1	·	50.6*	·
CCC(=O)Nc1sc2c(c1C#N)CCCCC2	35	62.1*	49	13.4	-2.1
CC(C)=CCc1c(O)cc(O)c2c(=O)c3c(CC=C(C)C)c(O)ccc3oc12	·	·	·	41.9*	·
O=C(c1cc2ccccc2oc1=O)N(C1CCCCC1)C1CCCCC1	·	-18.6	·	10.3	·
CCOC(=O)c1nnn(-c2nonc2-n2cccc2)c1CN1CCCCC1	14	63.3*	14	10.6	-1.6
CN1[C@@H](c2ccccc2)CC(=NO)C[C@H]1c1ccccc1	·	39.4	·	41.9*	·
Cc1cc(C)c2nc3sc(C(=O)O)cc3cc2c1	·	-20.9	·	15.5	·
O=C(Cn1nc(-c2ccncc2)nc1SCC(=O)NC1CCCC1)Nc1cccc2ccccc12	·	-35.0	·	6.6	·
Nc1ncnc2nc(-c3ccc(C[P+](c4ccccc4)(c4ccccc4)c4ccccc4)cc3)[nH]c12	·	25.3	·	40.5*	·
CCc1cc2ccc(OC)cc2nc1SCC(=O)N(CC)CC	·	43.8	·	12.6	·
COc1ccc2[nH]c(=O)c(CN(CCN(C)C)C(=S)NC3CCCCC3)cc2c1	·	-60.0	·	12.3	·
CCc1ccc2[nH]c(=O)c(CN(Cc3nnnn3Cc3ccc(F)cc3)C3CCCCC3)cc2c1	·	32.8	·	5.5	·
SMILES	Avidin fluor	EP2 mod	GSH bead fluor	PGE2 EP2 inh	HMGR II inh
Cc1c(NC(=O)CSc2nnc(COc3ccccc3)n2-c2ccccc2)c(=O)n(-c2ccccc2)n1C	141*	12.4	13	5.3	-1.1
CN1CCC[C@H]1c1cccnc1.O=C(O)c1ccccc1O.O=C([OH2+])c1ccccc1O.O=C([OH2+])c1ccccc1O.O=C([OH2+])c1ccccc1O.[Cu]	·	9.4	·	40.3*	·
CC(C)(C)OC(=O)CSc1nc2c(cc1C#N)CCCCC2	·	3.2	·	10.4	·
CCCCC(C)(O)C/C=C/[C@H]1[C@H](O)CC(=O)[C@@H]1CCCCCCC(=O)OC (stereo partly specified)	4	96.9*	21	9.5	-3.6
CC(C)[C@H]1CN(Cc2ccccc2F)CCN1C(=O)c1cccnc1	·	-35.7	·	·	·
CC(=O)OCC(=O)[C@@]1(O)CCC2C3CC[C@@H]4C[C@H](O)CC[C@]4(C)C3C(=O)C[C@@]21C (stereo partly specified)	·	12.1	·	11.3	·
Cn1nccc1C(NC(=O)C1CC(c2ccc(Cl)cc2)=NO1)c1ccccc1 (stereo unspecified)	·	-10.6	·	5.5	·
CCN(CC)S(=O)(=O)c1cccc(-c2nnc(SCC(=O)NC)n2CCc2ccccc2)c1	161*	-9.8	26	11.3	-5.3
Cn1c(=O)c2c(SCc3ccccc3)nc(C3CC3)nc2n(C)c1=O	5	73.5*	·	4.6	·
COc1ccc(-c2cc(C#N)nc(N3CCNCC3)n2)cc1	49*	-11.5	15	4.7	-2.4
Cn1ccnc1C(NC(=O)Cc1ccc(F)cc1)c1ccc(F)c(F)c1 (stereo unspecified)	·	-46.7	·	7.8	·
Cc1cc(C)nc(NC(=O)CCC2CCCC2)c1	6	5.9	19	8.9	9.9*
CCOC(=O)CSc1nc2ccccc2c(=O)n1CC1CCCC1	5	61.6*	14	8.1	-6.6
CN1C(=O)NC(c2cccc(O)c2)C(C(=O)c2cccs2)C1(O)C(F)(F)F (stereo unspecified)	28	17.8	19	2.3	-0.6
CC(C)Cn1c(=O)c2c(nc3n2CCCN3CCc2ccccc2)n(C)c1=O	5	19.4	257*	14.8	-3.2
CCOC(=O)c1sc(NC(=O)CN2CCCC2)c(C(=O)OCC)c1C	27	37.1	17	·	-7.9
O=C(Cn1c(=O)c(=O)n(Cc2ccccc2)c2ccc(Cl)cc21)Nc1cc(F)ccc1F	11	3.5	16	5.5	-1.4
CCNc1cc(S(=O)(=O)C(F)(F)F)ccc1N	2	6.0	12	11.6	-1.6
CC(C)c1nc2sc3c(=O)[nH]cnc3c2c2c1CCC2	3	54.4	12	6.2	-2.5
CCOc1ccc2[nH]c(=O)c(CN(Cc3cccs3)C(=S)NCCOC)cc2c1	·	-19.7	·	16.4	·
Oc1cccc2ccc(SSc3ccc4cccc(O)c4n3)nc12	·	-63.4	·	106.1*	·
NS(=O)(=O)c1cccnc1Nc1c(Cl)cccc1Cl	108*	24.8	202*	12.8	-0.1
N#C/C(=C/c1ccc(N2CCOCC2)o1)C(=O)Nc1ccccc1	55*	-10.0	21	5.4	-4.4
Cc1csc(NC(=O)c2sc3nc(-c4cccs4)ccc3c2N)n1	35	-48.5	42	63.7*	-2.5
CCOC(=O)N1CCc2c(sc(NC(=O)Cc3ccccc3)c2C(=O)c2ccc(OC)cc2)C1	8	20.5	·	14.7	·
SMILES	Avidin fluor	EP2 mod	GSH bead fluor	PGE2 EP2 inh	HMGR II inh
Cc1ccc2nc(N3C(=O)C(O)=C(C(=O)c4ccc(C)o4)C3c3ccc(O)cc3)sc2c1 (stereo unspecified)	·	-7.7	·	49.4*	·
S=c1nc[nH]c2c1[nH]c1ccc(Cl)cc12	8	61.4*	·	9.9	·
COc1ccc(NC(=O)CCC2CCCC2)cc1OC	9	22.3	29	14.5	-4.2
COC1(OC)N=C(NC(=O)Nc2ccccc2)C2(C#N)C(c3ccccc3)C12C#N (stereo unspecified)	6	·	32	12.6	13.5*
O=C(COC(=O)Cn1cnc2ccccc21)NCCC1=CCCCC1	8	20.7	257*	10.8	1.9
O=c1[nH]c(=O)c2cc(S(=O)(=O)N3CCC(c4ccccc4)C3)ccc2[nH]1 (stereo unspecified)	·	-83.7	·	11.2	·
CC(C)COP(=O)(OCC(C)C)C(Nc1ccccc1)c1ccc(F)cc1 (stereo unspecified)	7	44.2	3	1.7	-0.3
CSc1nc2nccc(-c3ccc(Oc4ccccc4)cc3)n2n1	21	-11.4	23	12.4	1.1
CC(=O)Nc1ccc(S(=O)(=O)N2CC=C[C@@H]2C(=O)NC2CCCCC2)cc1	·	-22.5	·	8.9	·
